Screening results deposited in PubChem BioAssay by several laboratories.
aSyn UTR inh – 5' untranslated region of α-synuclein, MLPCN primary screen. actives 0.82% (n = 300,000). inhibition, % (tested at 7.5 µM). AID 1813. alpha-synuclein 5'UTR reporter, inhibitor activity; in the data active = inhibition above about 60%;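 note: H4 neuroglioblastoma cells stably carrying SNCA 5'UTR luciferase fusion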
Ba/F3 V617F tox – loss of viability in JAK2V617F-driven Ba/F3 cells; Ba/F3 EpoR-JAK2V617F viability, ATP luminescence; inhibition, % at 5.6 µM; actives 1.1% (n = 220,000); AID 1446;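 active = inhibition above the campaign mean plus 3 SD over all tested compounds, cut at about 24% in these data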;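 note: cytokine-independent growth of Ba/F3 cells driven by EpoR plus mutant JAK2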
APP transl inh – APP translation inhibition; SH-SY5Y APP 5'UTR-luciferase reporter, luminescence; inhibition, % at 2 µM; actives 0.82% (n = 190,000); AID 1285;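 active = inhibition above a set limit, derived from the sample mean plus 3 SD, cut at about 45% in these data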
KLF5 inhibitor – inhibitors of KLF5 expression; DLD-1 KLF5 promoter-luciferase reporter, luminescence; inhibition, % at 5 µM; actives 0.23% (n = 290,000); AID 1700;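 active = inhibition above a per-plate limit of that plate's mean compound inhibition plus 3 SD, cut at about 60% in these data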;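 note: higher means less KLF5 promoter-driven luciferase light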
BaF3 parental – counter-screen for JAK2V617F inhibitors: parental Ba/F3 viability inhibitors; AID 1486; actives 1.1% (n = 220,000); inhibition, % at 5.6 µM; CellTiter-Glo ATP luminescence;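 active = inhibition above a per-campaign cutoff, the mean inhibition of all tested compounds plus 3 SD, cut at about 27% in these data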
IEC-6 cytotox – IEC-6 cytotoxicity, counter-screen for KLF5 inhibitors | actives 0.78% (n = 290,000) | luminescence viability | inhibition, % at 5 µM
IEC-6 cytotox cf – IEC-6 cytotoxicity, confirmation assay. shares compounds with IEC-6 cytotox. IEC-6 rat intestinal epithelial viability, luminescence. inhibition, % at 5 µM. actives 63% (n = 1,900). AID 1907
Of the large screens only hits and unclear results are named; the others gave an inactive call (follow-up assays come after a bar, where shown). Shown are actives, neighbours in structure and some others; about 2.2% of the full set was active somewhere. Cut-off read from the data, not from the text of the source, unless noted: active = inhibition above about 22%; inactive = the rest.

CCCN(CCC)CCNC(=O)c1cc2c(-c3ccccc3F)nn(C)c2s1	none (no result: Ba/F3 V617F tox, APP transl inh, BaF3 parental)
CCCN(CCC)CCCNC(=O)c1cc2c(=O)n(CC)c3ccccc3c2s1	IEC-6 cytotox 22 (no result: Ba/F3 V617F tox, APP transl inh, BaF3 parental) | IEC-6 cytotox cf inactive
COc1cccc(CNc2ncc(C(=O)Nc3cc(OC)c(OC)c(OC)c3)c(C)n2)c1	IEC-6 cytotox 30 (no result: Ba/F3 V617F tox, APP transl inh, BaF3 parental) | IEC-6 cytotox cf inactive
COc1ccc(NS(=O)(=O)c2cc(-c3cnc(C4CC4)o3)ccc2C)cc1	aSyn UTR inh 82.0, IEC-6 cytotox 80.7 (no result: Ba/F3 V617F tox, APP transl inh, BaF3 parental) | IEC-6 cytotox cf 73.8
CCOc1cc(CNc2ccc3c(c2)OCCO3)cc(Br)c1OCC	aSyn UTR inh 97.4, Ba/F3 V617F tox 74.3, APP transl inh 94.7, BaF3 parental 74.3, IEC-6 cytotox 83.1 | IEC-6 cytotox cf 53.2
Cc1cc(C)c2sc(N(CCCN(C)C)C(=O)c3ccc(S(=O)(=O)N4CCc5ccccc5C4)cc3)nc2c1	none (no result: Ba/F3 V617F tox, APP transl inh, KLF5 inhibitor, BaF3 parental, IEC-6 cytotox)
COc1ccc(OC)c(NC(=O)CCN2C(=O)c3ccccc3C2=O)c1	none (no result: Ba/F3 V617F tox, APP transl inh, BaF3 parental)
O=[N+]([O-])c1cc([N+](=O)[O-])c2cc3ccccc3nc2c1	IEC-6 cytotox 46 (no result: Ba/F3 V617F tox, APP transl inh, BaF3 parental) | IEC-6 cytotox cf inactive
CCCCC(=O)Nc1ccc(C(=O)OC2CCCCC2)cc1	IEC-6 cytotox 24.4 | IEC-6 cytotox cf inactive
Cc1ccc(CN2CCCCC2C(=O)Nc2ccc(Oc3cccnc3)cc2)o1 (centres undefined)	IEC-6 cytotox 38 (no result: Ba/F3 V617F tox, APP transl inh, BaF3 parental) | IEC-6 cytotox cf 37
Cn1c(=O)c2nc(NCc3ccccc3)cnc2n(C)c1=O	none
COc1cc(-c2noc(C)c2C#CC2(O)CCCCC2)cc(OC)c1OC	none (no result: Ba/F3 V617F tox, APP transl inh, BaF3 parental)
O=C1CCCN1CCC(=O)N1CCCC(Nc2ccc(F)c(F)c2)C1 (centres undefined)	none (no result: Ba/F3 V617F tox, APP transl inh, BaF3 parental)
CC(=O)O[C@H]1C(=O)[C@@]2(C)C([C@H](OC(=O)c3ccccc3)[C@]3(O)C[C@H](OC(=O)[C@H](O)[C@@H](NC(=O)c4ccccc4)c4ccccc4)C(C)=C1C3(C)C)[C@]1(OC(C)=O)CO[C@@H]1C[C@H]2O (some centres undefined)	aSyn UTR inh 102, IEC-6 cytotox 84 (no result: Ba/F3 V617F tox, APP transl inh, BaF3 parental) | IEC-6 cytotox cf 77
Cc1ccc(-c2cc(C(=O)N/N=C/c3c(C)nn(-c4ccccc4)c3C)n[nH]2)s1	Ba/F3 V617F tox 74, APP transl inh 92, BaF3 parental 82, IEC-6 cytotox 68 | IEC-6 cytotox cf 56
COc1ccc(NC(C)=O)c(C)c1	none
COc1cc(/C=N/NC(=O)c2ccc(O)cc2)ccc1OCC(=O)N1CC(C)OC(C)C1 (centres undefined)	none (no result: APP transl inh)
CC(C)(C)NC(=O)COC(=O)c1ccccc1Nc1ccc(SC(F)F)cc1	IEC-6 cytotox 38 | IEC-6 cytotox cf 31
O=C(Nc1cc(-c2nc3ncccc3o2)ccc1Cl)c1ccc([N+](=O)[O-])o1	IEC-6 cytotox 93 (no result: Ba/F3 V617F tox, APP transl inh, BaF3 parental) | IEC-6 cytotox cf 30
CCc1nnc(NC(=O)c2csc3c2CCC(C)C3)s1 (centres undefined)	none
O=C(Nc1ccc([N+](=O)[O-])cc1)Nc1ccon1	aSyn UTR inh 74.0, IEC-6 cytotox 81.6 (no result: Ba/F3 V617F tox, APP transl inh, BaF3 parental) | IEC-6 cytotox cf 57.0
Cc1ccc(CCNC(=O)CC(C)CC2=NS(=O)(=O)c3ccccc3N2)cc1 (centres undefined)	none (no result: Ba/F3 V617F tox, APP transl inh, BaF3 parental)
COc1ccc(CCN2C(=O)c3ccccc3NC2c2cc(Cl)c(O)c(OC)c2)cc1 (centres undefined)	IEC-6 cytotox 54 (no result: Ba/F3 V617F tox, APP transl inh, BaF3 parental) | IEC-6 cytotox cf inactive
CC(C)OCCCNC1=C(Cl)C(=O)c2ccccc2C1=O	IEC-6 cytotox 51 (no result: APP transl inh) | IEC-6 cytotox cf inactive
COc1ccc(NC(=O)CN2C(=O)NC3(CCCC3)C2=O)cc1OC	none (no result: Ba/F3 V617F tox, APP transl inh, BaF3 parental)
O=C(Nc1cnn(Cc2ccc(Cl)cc2)c1)c1ccc([N+](=O)[O-])cc1	none
NC(=O)c1ncn([C@@H]2O[C@H](CO)[C@@H](O)[C@H]2O)n1	none
Cn1c(Cl)cnc1C1CC(=O)c2cc(Cl)ccc2O1 (centres undefined)	Ba/F3 V617F tox 55, BaF3 parental 50, IEC-6 cytotox 70 | IEC-6 cytotox cf inactive
CCOc1c(Br)cc(CNc2ccc3c(c2)OCCO3)cc1OC	aSyn UTR inh 97, Ba/F3 V617F tox 80, APP transl inh 94, BaF3 parental 77, IEC-6 cytotox 76 | IEC-6 cytotox cf 54
CCNC(=S)NNC(=O)c1cccn(Cc2ccc(Cl)cc2Cl)c1=O	none
CCc1sc(C(=O)NCCc2ccc(S(N)(=O)=O)cc2)cc1Br	none
COC(=O)CC1COc2ccccc2N1S(=O)(=O)c1ccc(OC)cc1 (centres undefined)	IEC-6 cytotox 31 (no result: Ba/F3 V617F tox, APP transl inh, BaF3 parental) | IEC-6 cytotox cf inactive
Cc1ccc2nsnc2c1NC(=O)c1ccc([N+](=O)[O-])o1	IEC-6 cytotox 96 (no result: Ba/F3 V617F tox, APP transl inh, BaF3 parental) | IEC-6 cytotox cf 28
Cc1nnc(NC(=O)CSc2nccn2Cc2ccccc2)s1	none (no result: Ba/F3 V617F tox, APP transl inh, BaF3 parental)
Cc1onc(-c2ccccc2)c1C(=O)Nc1nnc(CC(C)(C)C)s1	none (no result: Ba/F3 V617F tox, APP transl inh, BaF3 parental)
COC(=O)c1ccccc1NC(=O)CSc1nncn1-c1ccccn1	none (no result: Ba/F3 V617F tox, APP transl inh, BaF3 parental)
O=C(O)c1cc2[nH]c3c(c2cc1Cl)CCCC3	none (no result: Ba/F3 V617F tox, APP transl inh, BaF3 parental)
CC(=O)Nc1cc(NC(C)=O)cc(C(=O)OCC(=O)Nc2ccc(S(=O)(=O)NC3=NCCCCC3)cc2)c1	none (no result: Ba/F3 V617F tox, APP transl inh, BaF3 parental)
CCCN(CCC)CCNC(=O)c1cc2c(-c3ccc(Cl)cc3)nn(C)c2s1	IEC-6 cytotox 22 (no result: Ba/F3 V617F tox, APP transl inh, BaF3 parental) | IEC-6 cytotox cf inactive
Cc1cc(NC(=O)c2cc(-c3ccncc3)nc3c(C)cccc23)no1	Ba/F3 V617F tox 41, APP transl inh 84, BaF3 parental 50, IEC-6 cytotox 60 | IEC-6 cytotox cf 44
O=C(CCNC(=O)N1CC(=O)Nc2ccccc21)Nc1ccc(F)c(Cl)c1	none (no result: Ba/F3 V617F tox, APP transl inh, BaF3 parental)
CCN(CC)c1ccc(/C=N/NC(=O)c2cnccn2)cc1	Ba/F3 V617F tox 78.2, APP transl inh 73.7, BaF3 parental 73.5, IEC-6 cytotox 43.4 | IEC-6 cytotox cf 55.9
C#CCOCCOCCOCCNc1nc(N2CCN(C(=O)CCCCCCCCCCNC(=O)[C@H](CO)n3cc(CCCSC)nn3)CC2)nc(N2CCN(C(=O)CCCCCCCCCCNC(=O)[C@H](CO)n3cc(CCCSC)nn3)CC2)n1	none (no result: Ba/F3 V617F tox, APP transl inh, KLF5 inhibitor, BaF3 parental, IEC-6 cytotox)
CCN1CCCC1CNC(=O)C1CCN(Cc2nc(-c3cccc(Br)c3)oc2C)CC1 (centres undefined)	BaF3 parental 31, IEC-6 cytotox 49 | IEC-6 cytotox cf 99
O=C(N/N=C/c1cn(Cc2ccccc2)c2ccccc12)c1ccncc1	none
